# Compounds with a hit are over-represented: about 3.1% of the library has one in this group of screens.
# TRb SRC2 PPI: inhibitors of human thyroid hormone receptor beta-SRC2 interaction; P10828; TRbeta-SRC2 peptide binding, fluorescence polarization; receptor liganded with 1 µM T3; Potency, µM (top dose mostly 106 µM), for the others: top-dose activity change, negative = inhibition, most hits filed as inhibitors; 280,000 tested, 0.065% active;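 also: plate controls were bound peptide for no effect and peptide without receptor for full effect; nearly all actives have a fitted effect of over 50% in size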
# Target sequence (P10828 whole entry, looked up): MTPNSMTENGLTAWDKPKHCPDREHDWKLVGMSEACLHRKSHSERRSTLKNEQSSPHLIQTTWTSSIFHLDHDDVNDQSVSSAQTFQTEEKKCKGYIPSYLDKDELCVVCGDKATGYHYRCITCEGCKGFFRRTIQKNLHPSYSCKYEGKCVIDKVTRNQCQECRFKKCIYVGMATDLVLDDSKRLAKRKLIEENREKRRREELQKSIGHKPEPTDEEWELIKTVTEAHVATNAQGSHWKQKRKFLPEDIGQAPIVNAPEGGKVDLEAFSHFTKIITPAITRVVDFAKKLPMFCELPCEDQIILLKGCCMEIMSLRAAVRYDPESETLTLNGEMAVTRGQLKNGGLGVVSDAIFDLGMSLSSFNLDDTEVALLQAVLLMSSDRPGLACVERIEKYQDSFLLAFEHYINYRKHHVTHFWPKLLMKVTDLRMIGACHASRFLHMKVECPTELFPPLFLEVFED
#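 Fluorescence polarization of 20 nM Texas Red SRC2 peptide (20-aa NR interaction domain) bound to 0.6 uM human TRb ligand-binding domain, with 1 uM T3, after 5 hr at ambient temperature; inhibition seen as decreased polarization.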
# Tau fluor counter: counter-screen for tau fibril formation inhibitors; tau K18 P301L Alexa594 fluorescence, heparin fibrillization; Potency, µM (series often up to 57.7 µM), for inactives: at the highest dose activity change, negative = decrease; 280,000 tested, 0.93% active; AID 1463; also: nearly all actives have a fitted effect of over 55% in size
#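 Human K18 P301L tau (15 uM unlabeled plus 0.24 uM Alexa 594-labeled, final) in 100 mM sodium acetate pH 7 was mixed with compound and 20 uM heparin and incubated 6 hr at 37 C.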
# Tau ThT inhib: tau fibrillization inhibition (ThT binding) | AID 1460 | 270,000 tested, 2.1% active | P10636 | recombinant tau K18 P301L (four-repeat tau fragment), heparin-induced fibrillization, ThT fluorescence | Potency, µM (doses to about 57.4 µM), for the others: top-dose activity, negative = inhibition, most hits filed as inhibitors; also: nearly all actives have a fitted effect of over 55% in size
# Target sequence (P10636 561-689 P618L limits assumed): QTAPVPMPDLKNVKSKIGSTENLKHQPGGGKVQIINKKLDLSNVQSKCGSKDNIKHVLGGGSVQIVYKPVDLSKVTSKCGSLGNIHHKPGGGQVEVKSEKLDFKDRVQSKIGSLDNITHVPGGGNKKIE
#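 K18 P301L tau (15 uM + 0.24 uM Alexa 594-tagged), heparin 20 uM, NaOAc pH 7, 6 h 37 C; ThT 30 uM, 1 h RT, ex 450/em 510 nm.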
# GoLoco inh red: blocks human Gai1 binding to RGS12 GoLoco peptide, red readout; Potency, µM (series often up to 61.6 µM), without a hit: top-dose activity, negative = inhibition, most hits filed as inhibitors; AID 880; Gai1:RGS12 GoLoco peptide FP, rhodamine, 10 min; 230,000 tested, 0.44% active; active = well fitted inhibition curve with a large enough effect, not every such curve was filed as active; inactive = no such curve, though single readings can be large or run the other way; also: nearly all actives have a fitted effect of over 30% in size
# TR SRC2 fluor cs: alters Texas Red total fluorescence, flagging assay interference; TRb/SRC2 Texas Red total fluorescence interference; Potency, µM (highest dose often 106 µM), without a hit: at the top dose fluorescence change, negative = quenching; 280,000 tested, 0.29% active; AID 1479; active = well fitted curve in either direction with a large enough effect; inconclusive = small, poorly fitted or top-dose-only effect
#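 Human TRb ligand-binding domain at 0.6 uM with 20 nM Texas Red SRC2 peptide in Tris buffer containing 1 uM T3 and 5% DMSO, incubated with compound 5 h at ambient temperature. Total fluorescence (555/632 nm) calculated as parallel + 2 × perpendicular.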
# Tau FP inhib: tau fibrillization inhibition (FP); P10636; K18 P301L tau heparin fibrillization, Alexa594 FP, 6 h; Potency, µM (doses to about 57.7 µM), for the others: at the top dose activity, negative = inhibition, actives largely listed as inhibitors; 280,000 tested, 0.39% active; AID 1468; also: nearly all actives have a fitted effect of over 55% in size
#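 Human tau K18 […] P301L fragment, 15 uM unlabeled plus 0.24 uM Alexa 594-labeled tau (final), with compound and 20 uM heparin in 100 mM sodium acetate pH 7; 6 hr at 37 C, then Alexa 594 FP read.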
# * hit, by the source's call; ? = inconclusive; . = no result given; [ ] = remark or other dose. Unless noted, calls follow the shape of the dose curve; as a rule, active = well fitted curve in the direction sought with a large enough effect; inconclusive = small, poorly fitted or top-dose-only effect, or another doubt; inactive = no such curve, though single readings can be large; an effect the other way counts as inactive or inconclusive. Unless noted, % is scaled to controls: 0 for no effect and ±100 for the full control effect; potency is read from the fitted curve at half-maximal effect.
SMILES,TRb SRC2 PPI,Tau fluor counter,Tau ThT inhib,GoLoco inh red,TR SRC2 fluor cs,Tau FP inhib
S=C(NCc1cccnc1)Nc1ccc(Oc2ccc(Cl)cc2)cc1,-2.5%,12.6µM*[quencher],-19.1%,-2.9%,0.0%,?
O=C(CSc1cn(CCNC(=O)c2cccs2)c2ccccc12)NCc1ccccc1,-28.3%,-25.6%,-11.0%,-5.6%,1.7%,-2.7%
Cc1ccccc1C(=O)Nc1ccc2nc(SCCOc3ccccc3)sc2c1,-1.0%,-16.9%,-9.7%,.,-1.4%,?
O=C(OC1CCN(c2ncc(C(F)(F)F)cc2Cl)CC1)c1ccc(Cl)cc1,-19.3%,-6.5%,-18.5%,6.1%,-0.6%,-3.4%
CCn1c(CSc2nnc(-c3ccncc3)n2CCOC)nc2cc(C(=O)O)ccc21,12.6µM*,16.5%,-0.1%,11.2µM*,50.1µM*[fluorescent],5.3%
Cc1ccc(-n2c(SCC(=O)N/N=C/c3ccc(C)s3)nnc2-c2ccccc2)cc1,0.9%,5.7%,10.1%,-0.4%,3.1%,2.5%
O=C(/C=C/c1ccc(-c2ccccc2[N+](=O)[O-])o1)c1ccco1,-8.7%,?,17.8µM*,3.4%,-4.8%,8.9%
COc1ccc(NC(=S)Nc2cccc3cnccc23)cc1,-2.3%,-20.8%,?,11.9%,-2.0%,?
Cc1cc(-c2csc(N)n2)c(C)n1Cc1ccco1,-0.3%,?,15.8µM*,75.4%,4.0%,-13.4%
CC(=O)Nc1ccc2nc(SCCOc3ccccc3)sc2c1,-0.5%,?,-11.1%,.,3.6%,?
Cc1[nH]c2ccccc2c1/C=N\NC(=O)CNc1ccc2c(c1)OCO2,1.3%,?,15.8µM*,3.8%,-5.2%,-1.7%
N#Cc1cccc(-c2nc3cnc(N4CCOCC4)nc3n(Cc3ccc(F)cc3)c2=O)c1,.,.,.,0.3%,.,.
CCOC(=O)c1ccc(NC(=O)CC2Nc3cccc4cccc(c34)NC2=O)cc1 (stereo not drawn),-11.2%,8.91µM*[quencher],12.6µM*,.,?,?
Clc1ccc(Nc2nc(-c3cccnc3)cs2)cc1,-5.2%,?,?,4.3%,-2.3%,8.6%
COc1ccc(C(=O)NCC(c2ccc(N(C)C)cc2)N2CCc3ccccc32)cc1 (stereo not drawn),-4.5%,?,15.8µM*,.,-2.3%,?
Cc1[nH]c2ccccc2c1C(C[N+](=O)[O-])c1ccco1 (stereo not drawn),2.0%,?,?,4.2%,-2.6%,-3.1%
CN(/N=C/c1ccc(O)cc1O)c1ncc(C(F)(F)F)cc1Cl,-3.0%,17.8µM*[quencher],?,-0.7%,0.9%,16.5%
CCOc1cc(C2Nc3cccc4cccc(c34)N2)ccc1O,6.9%,5.01µM*[quencher],6.31µM*,-13.4%,?,?
COc1ccccc1NC(=O)C(=O)/C=C(\O)c1ccccc1,0.0%,-8.0%,-13.8%,11.7%,-0.2%,5.9%
COc1ccccc1Nc1nc(-c2cccs2)cs1,-5.2%,?,14.1µM*,54.3%,-4.3%,1.4%
Cc1ccc(NC(=O)N/C=C/c2ccc(Cl)cc2)cc1,3.6%,3.8%,-0.6%,-30.4%,-1.9%,4.6%
CN(C)c1nc(Nc2ccc(Cl)cc2)nc(OCC#N)n1,-25.5%,-24.1%,-1.5%,9.1%,0.2%,?
COc1ccc(C(=O)/C(C#N)=N/Nc2ccccc2[N+](=O)[O-])cc1,4.8%,-18.6%,?,-8.0%,-1.9%,4.1%
CN1CC=C2C(C#N)=C(N)C(C#N)(C#N)[C@H](c3ccoc3)[C@H]2C1,?,?,22.4µM*,-16.6%,14.6%,?
COc1cc(/C=N/NC(=O)c2sc3ccccc3c2Cl)ccc1OC(=O)c1ccc([N+](=O)[O-])cc1,1.2%,?,1.26µM*,-11.3%,0.2%,3.3%
SMILES,TRb SRC2 PPI,Tau fluor counter,Tau ThT inhib,GoLoco inh red,TR SRC2 fluor cs,Tau FP inhib
Cn1nnnc1SCCCNCc1ccccc1OCc1ccccc1F,-1.6%,-1.3%,7.6%,.,-20.3%,2.9%
c1cncc(C(c2nnnn2C2CCCCC2)N2CCN3CCCC3C2)c1 (stereo not drawn),-11.7%,3.4%,-1.9%,-10.8%,-1.4%,6.4%
O=S(=O)(c1ccc2nc(-c3ccccc3)[nH]c2c1)N1CCN(c2ccc(Cl)cc2)CC1,-0.7%,?,6.8%,11.4%,-2.1%,?
O=C(COC(=O)c1cc(-c2ccccc2)nc2ccccc12)Nc1ccc2c(c1)OCO2,-1.8%,?,-3.6%,-13.4%,-8.3%,?
S=c1[nH]nc2n1CCCN2,8.8%,-4.9%,-5.1%,-3.7%,0.7%,0.3%
CC1CCCN(C2=C(Cl)C(=O)N(c3cccc(Cl)c3)C2=O)C1 (stereo not drawn),-1.3%,?,14.1µM*,9.5%,0.0%,17.8µM*
COc1ccc2c(c1)CCc1c(C(=O)NCC(C)C)noc1-2,-11.1%,-20.0%,?,-85.5%,-3.6%,1.2%
O=[N+]([O-])c1cc(C(F)(F)F)ccc1NCCNC(=S)Nc1ccc(Cl)cc1,1.5%,7.08µM*[quencher],11.2µM*,2.1%,-2.7%,20µM*
O=C(COc1ccc(F)cc1)Nc1ccc2nc(SCC(=O)N3CCOCC3)sc2c1,-8.6%,-13.3%,-3.3%,.,?,1.1%
CCOc1ccc(-c2[nH]ncc2Oc2ccccc2OCC)c(O)c1,-4.6%,14.1µM*[quencher],?,-8.4%,-2.3%,-14.6%
COc1ccc(OCCSCc2nnc(NC(=O)Nc3ccc(Cl)cc3)s2)cc1,4.9%,-23.0%,0.6%,7.5%,0.7%,28.2µM*
Nc1nc(Nc2cccc(Cl)c2)nc(NCc2ccco2)c1[N+](=O)[O-],1.3%,?,?,11.4%,0.7%,28.2µM*
O=C(CCCOc1ccc(Cl)cc1Cl)N/N=C/c1ccco1,-13.9%,?,?,2.8%,2.0%,-14.6%
O=Nc1c(-c2cccc([N+](=O)[O-])c2)nc2ncccn12,0.3%,-29.0%,3.98µM*,-20.1%,-2.2%,6.31µM*
O=c1c(O)c(-c2ccc(O)cc2)oc2cc(O)cc(O)c12,7.2%,?,12.6µM*,5.0%,-10.3%,8.2%
COc1cccc(Nc2nc(-c3ccc(O)cc3)cs2)c1,-2.8%,14.1µM*[quencher],11.2µM*,-2.5%,-7.1%,8.4%
O=C(NCc1ccc(F)cc1)c1ccc2c(O)c(S(=O)(=O)c3ccccc3)c(=O)[nH]c2c1,-4.9%,-6.7%,-6.0%,.,-1.9%,-5.2%
O=[N+]([O-])c1ccc(N2N=C(c3ccco3)CC2c2ccccc2)cc1 (stereo not drawn),-4.1%,?,8.91µM*,60.4%,7.0%,?
COc1ccc(O[C@H]2C=C[C@@H](c3ccccc3)O[C@@H]2CO/N=C(\C)CCN2CCCCc3nc(C)c(C)cc32)cc1,1.4%[11.2 µM],-7.2%[11.6 µM],-8.8%[11.5 µM],61.4%,-1.9%[11.2 µM],6.0%[11.6 µM]
